Shown are actives, neighbours in structure and some others; about 2.9% of the full set was active somewhere.
EPAC2 antag – validation of human EPAC2 antagonists | Potency, µM (top dose mostly 112 µM), for inactives: top-dose activity, negative = inhibition, most hits filed as inhibitors | EPAC2 Rap1B BODIPY-GDP exchange, fluorescence | Q8WZA2 | hit rate 1.7% among 16,000;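 also: 100% = activation by cAMP agonist control; nearly all actives have a fitted effect of over 40% in size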
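Fluorescent exchange read-out: 100 nM EPAC2 with 250 nM RAP1B–BODIPY-GDP and 50 uM GDP; BODIPY-GDP release lowers fluorescence. Read at 480/540 nm every 5 min for 30 min at room temperature; normalized to 6.5 mM cAMP.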
EPAC1 ag val – validation of human EPAC1 agonists | O95398 | hit rate 1% among 16,000 | EPAC1 Rap1b BODIPY-GDP exchange, fluorescence | Potency, µM, for inactives: max response, positive = active, usual class: activators; also: nearly all actives have a fitted effect of over 70% in size
Active calls of the source: *; ? = inconclusive; ! = a repeat was not active; [ ] = remark or other dose. Calls follow the shape of the dose curve; as a rule, active = well fitted curve in the direction sought with a large enough effect; inconclusive = small, poorly fitted or top-dose-only effect, or another doubt; inactive = no such curve, though single readings can be large; an effect the other way counts as inactive or inconclusive. Unless noted, % is scaled to controls: 0 for no effect and ±100 for the full control effect; potency is read from the fitted curve at half-maximal effect.

SMILES | EPAC2 antag | EPAC1 ag val
COc1cccc(C2(CC(=O)N3CCN(c4nonc4C)CC3)CC(=O)N(C3CCCC3)C2=O)c1 (centres undefined) | 0.8% | -0.4%
COC(=O)c1c(C)cc(OC)cc1O | ? | -31.9%
CO[C@H]1C=CO[C@@]2(C)Oc3c(C)c(O)c4c(O)c(c(/C=N/N5CCN(C6CCCC6)CC5)c(O)c4c3C2=O)NC(=O)/C(C)=C\C=C[C@H](C)[C@H](O)[C@@H](C)[C@@H](O)[C@@H](C)[C@H](OC(C)=O)[C@@H]1C | ? | -94.2%
O=S(=O)(N(Cc1ccccc1)[C@@H](CO)Cc1ccccc1)N(Cc1ccccc1)[C@@H](CO)Cc1ccccc1 | -1.8% | -5.2%
NC[C@@H]1CC[C@@H](N)[C@@H](O[C@H]2[C@H](O)[C@@H](O[C@H]3O[C@H](CO)[C@@H](O)[C@H](N)[C@H]3O)[C@H](N)C[C@@H]2N)O1 | 11.7% | ?
CC(=O)OC1c2c(ccc3ccc(=O)oc23)OC(C)(C)C1OC(=O)CC(C)C (centres undefined) | 39.8µM* | -113.4%
CN(C)CC/C=C1/c2ccccc2CSc2ccccc21 | -10.4%[56.6 µM] | -19.8%
CN(C)c1ccc(C(=C2C=CC(=[N+](C)C)C=C2)c2c(O)c(S(=O)(=O)[O-])cc3cc(S(=O)(=O)O)ccc23)cc1 | 56.2µM* | -36.4%
CC[C@H]1OC(=O)C[C@@H](O)[C@H](C)[C@@H](O[C@@H]2O[C@H](C)[C@@H](O)[C@H](N(C)C)[C@H]2O)[C@@H](CCN2C[C@H](C)C[C@H](C)C2)C[C@@H](C)C(=O)/C=C/C(C)=C/[C@@H]1CO[C@@H]1O[C@H](C)[C@@H](O)[C@@H](OC)[C@H]1OC | 13.9% | -28.8%
COCC(=O)N1CCC2(CCCN(c3ccc(-c4ccccc4)cc3)C2)CC1 | -9.9% | -6.6%
COc1cc(OC)c(CN2CCOc3ccc(CN4CCC(O)CC4)cc3C2)c(OC)c1 | 12.4% | -21.8%
C=CS(=O)(=O)N(Cc1ccccc1)[C@H](CO)CC(C)C | 79.4µM* | -51.3%
CC(C)(C)c1ccc(C(=O)C[n+]2ccc(Cl)c3ccc(Cl)cc32)cc1 | -5.2% | -3.9%
Nc1cc(-c2ccncc2)c[nH]c1=O | 35.5µM*! | ?
C=C(c1ccc2ccccc2n1)c1cccs1 | ? | -1.6%
CS(=O)(=O)c1ccc(-c2cccc3c2OC(CNC(=O)c2ccnc(Cl)c2)C3)cc1 (centres undefined) | ? | 13.0%
